From PubChem
Only a selection was taken, and hits are over-represented in it overall.
CBX7 AlphaScr – blocks human CBX7 binding to H3K27me3 peptide; AlphaScreen His6-CBX7 / biotin-H3K27me3 peptide binding; stronger effect = lower value; 66,000 compounds, 1.1% hits; normalised signal (fraction of DMSO) (no concentration beside the values); in the data active = normalised signal below about 0.5
Target sequence (O95931 whole entry, looked up): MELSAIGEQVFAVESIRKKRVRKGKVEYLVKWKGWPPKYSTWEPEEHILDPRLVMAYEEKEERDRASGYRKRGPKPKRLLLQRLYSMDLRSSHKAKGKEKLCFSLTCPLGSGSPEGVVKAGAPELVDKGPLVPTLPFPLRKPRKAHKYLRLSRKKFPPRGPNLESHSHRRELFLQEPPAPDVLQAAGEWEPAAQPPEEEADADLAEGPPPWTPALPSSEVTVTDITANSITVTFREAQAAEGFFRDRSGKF
Of the large screens only hits and unclear results are named; the others gave an inactive call.

CN(Cc1ccccc1)S(=O)(=O)c1ccc(C(=O)Nc2nnc(-c3ccc(F)cc3)o2)cc1	CBX7 AlphaScr 0.142
Cn1c(C(=O)NC2CCCCCC2)cc2sc(Cl)cc21	none
CC(=O)Nc1ccccc1-c1nc2ccc(C(=O)NCCN(CC(C)C)CC(C)C)cc2[nH]c1=O	none
CCN(CC)S(=O)(=O)c1ccc(C(=O)Nc2nnc(-c3cccs3)o2)cc1	none
CC1CCCC(C)N1c1nnc(NC(=O)Nc2ccc(F)cc2)s1 (stereo unspecified)	none
CCN(c1ccccc1)S(=O)(=O)c1ccc2[nH]cc(C(=O)NCc3ccccc3Cl)c(=O)c2c1	none
O=c1[nH]c2ccc(NCc3ccc(F)cc3)cc2[nH]1	none
Cc1cc(C)cc(-c2nc(-c3ccccn3)no2)c1	none
O=C(O)c1cccnc1Oc1ccc(F)cc1	none
O=C(NCc1ccc2c(c1)OCO2)c1cc2ccccn2n1	none
CCC(C)c1ccccc1NC(=O)c1c(-c2ccccc2Cl)noc1C (stereo unspecified)	none
O=C(Nc1ccc2oc(-c3cc(Br)ccc3Cl)nc2c1)c1ccccc1	none
Cc1ccc(C(=O)CC2(O)C(=O)N(Cc3ccc(Cl)cc3)c3ccccc32)cc1 (stereo unspecified)	none
O=C(Nc1ccc2c(c1)OCO2)[C@H](CSCc1ccccc1)N1Cc2ccccc2C1=O	none
O=C(Nc1nc(-c2ccncc2)cs1)c1ccc(S(=O)(=O)N2CCCc3ccccc32)cc1	none
COc1cc(NS(=O)(=O)c2ccc(NC(=O)c3ccc(-c4ccccc4)cc3)cc2)nc(OC)n1	none
O=C(CC(Sc1cccc2cccnc12)c1ccc(F)cc1)c1cccs1 (stereo unspecified)	CBX7 AlphaScr 0.0063
CCOC(=O)c1ccc(NC(=O)c2cc3c(n(-c4ccc(Cl)cc4)c2=O)CCCC3=O)cc1	none
COCCNC(=O)c1cc(Nc2ccccc2OC)nc2ccccc12	none
CC(C)c1ccc(NC(=O)[C@H](Cc2ccccc2)N2Cc3ccccc3C2=O)cc1	none
O=C(CN1C(=O)CSc2ccccc21)NCCCN1CCOCC1	none
CCN(CC)CCNC(=O)c1cc(Nc2cccc(SC)c2)nc2ccccc12	none
CN(Cc1ccccc1)S(=O)(=O)c1ccc(C(=O)Nc2nnc(C3CC3)o2)cc1	none
Cc1ccc(NC(=O)C2(N(C)C(=O)Cc3nc(N)n[nH]3)CCCCC2)cc1	none
CCc1ccc(C(=O)CC2(O)C(=O)N(Cc3ccc(Cl)cc3)c3ccccc32)cc1 (stereo unspecified)	CBX7 AlphaScr 0.42
COc1cc(NS(=O)(=O)c2ccc(Nc3nc(-c4ccc(C)c(C)c4)cs3)cc2)nc(OC)n1	none
Cc1nn(CC(=O)NCCc2c(C)[nH]c3ccc(OCc4ccccc4)cc23)c(C)c1Cl	CBX7 AlphaScr 0.484
Cc1ccc(NC(=O)C2CCN(S(=O)(=O)c3cccc4cccnc34)CC2)cc1	none
O=C(Nc1ccc(Br)cn1)Nc1cccs1	none
CN(c1ccccc1)S(=O)(=O)c1ccc(C(=O)Nc2nnc(C3CC3)o2)cc1	none
Cc1ccc(NC(=O)c2cc(C)nn2-c2ccccc2)c(Cl)c1	none
CCOC(=O)C1CCCN(c2c(NCCN(C)C)c(=O)c2=O)C1 (stereo unspecified)	none
Cc1ccc(OCCCCc2c(C)n[nH]c2C)c(C(C)(C)C)c1	CBX7 AlphaScr 0.42
COc1ccc(C2C(C(=O)NC3CCCCCC3)CCC(=O)N2c2ccc(OC)cc2)cc1 (stereo unspecified)	none
O=C(CN1C(=O)CCSc2ccccc21)NCCN1CCOCC1	none
CC(=O)Nc1ccc(N2C(=O)CC(N3CCC(O)(c4ccc(Br)cc4)CC3)C2=O)cc1 (stereo unspecified)	none
CCN(CC)S(=O)(=O)c1ccc2c(c1)N(CC(=O)OC)C(=O)CS2	none
Cc1ccc2c(c1)N(CCC(=O)NCc1ccccn1)C(=O)CO2	CBX7 AlphaScr 0.335
CCOc1ccc2nc(N3CCCC(C(=O)N4CCC(C(N)=O)CC4)C3)sc2c1 (stereo unspecified)	none
CCOc1ccc(NCc2nc3ccccc3n2CCOc2ccccc2)cc1	CBX7 AlphaScr 0.18
O=C(Cn1ncc2c1-c1ccccc1OC2)Nc1ccccc1F	none
O=C(Nc1nnc(-c2ccccc2Cl)o1)c1ccc(S(=O)(=O)N2CCCC2)cc1	none
c1ccc(Oc2ccc(-c3[nH]c(-c4ccccc4)nc3-c3ccccc3)cc2)cc1	CBX7 AlphaScr 0.47
COc1ccc2c(c1)c(CC(=O)Nc1ccccn1)c(C)n2C(=O)c1ccc(Cl)cc1	CBX7 AlphaScr 0.41
CCC1CCCCN1S(=O)(=O)c1ccc(C(=O)Nc2nnc(-c3ccccc3Cl)o2)cc1 (stereo unspecified)	CBX7 AlphaScr 0.055
CCOc1ccc2nc(N3CCCC(C(=O)N4CCN(CC)CC4)C3)sc2c1 (stereo unspecified)	CBX7 AlphaScr 0.43
Cc1cc(C)cc(NC(=O)CSc2nccn2-c2ccc(Cl)cc2)c1	CBX7 AlphaScr 0.42
Cc1cccc(C(=O)Nc2nc(-c3ccccc3)c(C)s2)c1	none
Cc1ccn2c(NC3CCCCC3)c(-c3ccccn3)nc2c1	CBX7 AlphaScr 0.46
O=S(=O)(c1ccc(Cl)cc1)c1nc(-c2ccccc2F)oc1N1CCCCCC1	none
COCc1nnc(NC(=O)c2ccc(S(=O)(=O)N(C)c3ccccc3)cc2)o1	none
COc1ccc(-c2csc(NC(=O)COc3ccc(Cl)cc3)n2)cc1OC	none
COc1nnc(-c2ccc(N3CCOCC3)c(NC(=O)c3ccc([N+](=O)[O-])cc3)c2)c2ccccc12	none
O=C(c1cnc(N2CCN(c3ccccn3)CC2)c2ccccc12)N1CCN(c2ccccc2)CC1	none
Cc1ccnc(Nc2nc(-c3ccc(C(C)C)cc3)cs2)c1	none
Brc1ccc2[nH]c3c(c2c1)CCCC3NCc1ccccc1 (stereo unspecified)	none
COc1ccccc1-c1nnc(NC(=O)c2ccc(S(=O)(=O)N(C)Cc3ccccc3)cc2)o1	CBX7 AlphaScr 0.000854
Cc1c(C)n(CC(O)CN2CCCCCC2)c2ccccc12 (stereo unspecified)	none
COc1ccccc1-c1nnc(NC(=O)c2ccc(S(=O)(=O)N3CCC(C)CC3)cc2)o1	none
Cc1ccc(CNC(=O)c2cc3c(s2)-c2ccccc2OC3)cc1	none
CCN(c1ccccc1)S(=O)(=O)c1ccc(C(=O)Nc2nnc(COC)o2)cc1	none
Cc1cc(NS(=O)(=O)c2ccc(Nc3nc(-c4cccnc4)cs3)cc2)no1	none
CCC(CO)NCC(O)Cn1c(C)c(C)c2ccccc21 (stereo unspecified)	none
O=C(CCN1C(=O)COc2ccccc21)NCc1ccccn1	CBX7 AlphaScr 0.161
Cc1noc(C)c1S(=O)(=O)N(CC(=O)NC1CCCCCC1)c1ccc(C(C)C)cc1	none
O=C(Nc1ccccc1C(=O)Nc1ccccn1)c1ccccc1	none
CCc1cc(-c2n[nH]c(C)c2-c2ccc3c(c2)OCCO3)c(O)cc1O	none
COc1ccc(-c2nc3cc(C)ccn3c2NC(=O)Cc2cccc3ccccc23)cc1	none
Cc1ccccc1-c1nc(CN2CCC(C(=O)NCCCN(C)C3CCCCC3)CC2)c(C)o1	none
Cc1ccnc(Nc2nc(-c3c(C)nc4cc(C)ccn34)cs2)c1	none
Cc1nn(Cc2ccc(F)cc2)c(C)c1NC(=O)c1c(-c2ccccc2)noc1C	none
CCOCCCNC(=O)c1cc2c(-c3ccccc3F)nn(C)c2s1	none
COc1ccc(-c2noc(CCC(=O)Nc3cccc(C#N)c3)n2)cc1	none
O=C(Nc1ncc(Cc2ccccc2Cl)s1)c1cccc2ccccc12	none
COc1ccc(-n2nnc3c(=O)n(Cc4cccc(F)c4)cnc32)cc1	none
Cc1ccccc1C1CC(c2ccc(Br)cc2)Nc2ncnn21 (stereo unspecified)	none
COc1ccc(N2C(=O)CC(NCCN3CCOCC3)C2=O)cc1 (stereo unspecified)	none
